Assay in all cases: NCI-60 one-dose screen, 48 h (100 = growth as untreated, 0 = no growth, -100 = all killed)
For one test, the system named is HCT-15 colon. As to conditions: 10 µM unless noted.
The test system of the next test is HT29 colon. The following applies: 10 µM unless noted.
In another test the test system is SNB-75 CNS. As to conditions: 10 µM unless noted.
For another test, the system named is SNB-19 CNS. The following applies: 10 µM unless noted.
The subject of the next test is U251 CNS. As to conditions: 10 µM unless noted.
A further test concerns PC-3 prostate. The following applies: 10 µM unless noted.
A further test has as its system SK-MEL-5 melanoma. The following applies: 10 µM unless noted.
A further test concerns UACC-62 melanoma. As to conditions: 10 µM unless noted.
For the next test, the system named is LOX IMVI melanoma. The following applies: 10 µM unless noted.
For the next test, the system named is SK-MEL-28 melanoma. As to conditions: 10 µM unless noted.
Another test concerns SK-MEL-2 melanoma. The following applies: 10 µM.
A further test relates to EKVX NSCLC. The following applies: 10 µM unless noted.
The next test concerns SN12C renal. The following applies: 10 µM unless noted.
Another test deals with UO-31 renal. As to conditions: 10 µM unless noted.
In another test the test system is TK-10 renal. As to conditions: 10 µM unless noted.
The subject of another test is ACHN renal. The following applies: 10 µM unless noted.
The subject of a further test is A498 renal. The following applies: 10 µM unless noted.
For the next test, the system named is CCRF-CEM leukemia. The following applies: 10 µM unless noted.
A further test has as its system MOLT-4 leukemia. The following applies: 10 µM unless noted.
The subject of the next test is CAKI-1 renal. The following applies: 10 µM unless noted.

Drawing on PubChem BioAssay (NCI), this text covers growth for eight compounds.

The panel holds about 83,000 compounds, 20% with a hit somewhere; the sample as a whole holds those more often.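 How to read the values: 0–100, growth inhibition (40 = 60% inhibited); 0, no net growth; -100 to 0, cell death (-40 = 40% of starting cells died; -100 = all dead).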 A number with no mark means an inactive call. Calls of active or inactive are those of the source. The calls were made as follows: active = growth percent below 10; inactive = the rest.

`Nc1c2c(c(O)c3c1=C(CO)C=N3)=NCCS2`: the growth in the test on HCT-15 colon is -87.1% (active); in the test on HT29 colon it was -20.9% (active); in the test on SNB-75 CNS, -79.2% (active); in the test on SNB-19 CNS, -93.7% (active); with U251 CNS it was -91.5% (active); in the test with PC-3 prostate, -51.8% (active). For the same compound, the growth with SK-MEL-5 melanoma is -99.1% (active); in the test with UACC-62 melanoma, -79.9% (active); in the test on LOX IMVI melanoma it was -89.5% (active); in the test on SK-MEL-28 melanoma, -79% (active); in the test on SK-MEL-2 melanoma, -54.6% (active); in the test on EKVX NSCLC, -63.8% (active). Also, the growth is -63.4% (active) in the test with SN12C renal; -86.3% (active) in the test on UO-31 renal; -79.4% (active) with TK-10 renal; 0.734% (active) with ACHN renal; -88.2% (active) with A498 renal; 6.13% (active) in the test with CCRF-CEM leukemia. Moreover, the growth in the test with MOLT-4 leukemia was -24.7% (active).

For the compound `CCc1cc2c(c3ccc(C(=O)CBr)cc13)CCCC2`, the growth in the test with HCT-15 colon was 101%; in the test on HT29 colon it was 91.7%; with SNB-75 CNS, 91.5%; with SNB-19 CNS, 108%; in the test with U251 CNS it was 95.1%; in the test with PC-3 prostate it was 96%. Also, the growth in the test on SK-MEL-5 melanoma is 106%; with UACC-62 melanoma, 91.8%; with LOX IMVI melanoma, 93.3%; in the test with SK-MEL-28 melanoma, 108%; with SK-MEL-2 melanoma, 96.9%; in the test with EKVX NSCLC, 74.3%. Besides, the growth in the test with SN12C renal was 99.7%; with UO-31 renal, 81.4%; with TK-10 renal it was 91.9%; in the test on ACHN renal, 105%; with A498 renal, 102%; with CCRF-CEM leukemia it was 114%. Also, the growth with MOLT-4 leukemia is 85.8%.

In the case of `O=C(Cn1c(=O)ccn(CCCCCCCCOc2ccc(Br)cc2)c1=O)Nc1ccc(Oc2ccc(Cl)cc2)cc1`, the growth was 80.4% in the test with HCT-15 colon; 66% with HT29 colon; 70.8% in the test with SNB-75 CNS; 78.7% in the test on SNB-19 CNS; 74.1% in the test with U251 CNS; 44.6% with PC-3 prostate. Moreover, the growth is 28.7% with SK-MEL-5 melanoma; 36.1% with UACC-62 melanoma; 51.1% with LOX IMVI melanoma; 72.8% in the test on SK-MEL-28 melanoma; 71% with SK-MEL-2 melanoma; 50.6% in the test with EKVX NSCLC. Moreover, the growth is 67.1% in the test on SN12C renal; 32.7% in the test on UO-31 renal; 69.6% in the test on TK-10 renal; 69.1% with ACHN renal; 54.8% in the test on A498 renal; 54.6% in the test with CCRF-CEM leukemia.

Take `Clc1ccc2c(NCCCNCc3ccc4c(c3)OCO4)ccnc2c1`: the growth in the test on HCT-15 colon is 13.2%; in the test with HT29 colon, 4.6% (active); in the test with SNB-75 CNS, 96.2%; in the test with SNB-19 CNS, 88.7%; in the test with U251 CNS, 10.6%; with PC-3 prostate it was 51.6%. The growth in the test with SK-MEL-5 melanoma was -96% (active); in the test on UACC-62 melanoma it was 89.8%; in the test with LOX IMVI melanoma, 8.83% (active); in the test on SK-MEL-28 melanoma, 51.2%; in the test on SK-MEL-2 melanoma, 29.3%; in the test with EKVX NSCLC, 71.8%. Also, the growth with SN12C renal was 66.6%; in the test with UO-31 renal, 35.8%; in the test with TK-10 renal, 78.4%; in the test on ACHN renal it was 40.6%; in the test with A498 renal it was 101%; with CCRF-CEM leukemia it was 41.7%. Moreover, the growth in the test on MOLT-4 leukemia is 25.1%.

In the case of `COc1ccc(CCCc2c3[n+](cc4c(OC)c(OC)ccc24)CCc2cc4c(cc2-3)OCO4)cc1`, the growth was 102% in the test on HCT-15 colon; 47.2% in the test with HT29 colon; 88.3% with SNB-75 CNS; 60.4% with SNB-19 CNS; 40.8% in the test with U251 CNS; 58.2% with PC-3 prostate. Also, the growth in the test with SK-MEL-5 melanoma is 39%; in the test on UACC-62 melanoma, 49.7%; in the test with LOX IMVI melanoma, 57.8%; with SK-MEL-28 melanoma, 63.1%; with SK-MEL-2 melanoma, 60.1%; with EKVX NSCLC, 78.3%. Moreover, the growth in the test with SN12C renal is 69%; with UO-31 renal, 93.2%; in the test on TK-10 renal, 66.4%; in the test on ACHN renal, 96.2%; in the test on CAKI-1 renal, 98.3%; in the test on CCRF-CEM leukemia it was 64.7%. For the same compound, the growth with MOLT-4 leukemia is 76.8%.

In the case of `CC(C)=CCc1cc2c(cc1O)C1=C(C(=O)C3=C(C1=O)S(=O)(=O)CCN3)C(C=C(C)C)O2` (stereo not given), the growth in the test with HCT-15 colon was -11.5% (active); with HT29 colon, -30.5% (active); in the test on SNB-75 CNS, -81.1% (active); in the test on SNB-19 CNS it was -91.1% (active); with U251 CNS, -81.3% (active); in the test with PC-3 prostate, 10.2%. Further, the growth in the test on SK-MEL-5 melanoma was -99.5% (active); in the test with UACC-62 melanoma, -32.3% (active); with LOX IMVI melanoma, -65.8% (active); in the test with SK-MEL-28 melanoma, -75.9% (active); with SK-MEL-2 melanoma, -53.9% (active); in the test on EKVX NSCLC it was -26.1% (active). The growth was -36.7% (active) with SN12C renal; -2.94% (active) in the test on UO-31 renal; 7.58% (active) in the test on TK-10 renal; -22.1% (active) with ACHN renal; -70% (active) in the test with A498 renal; 1.85% (active) in the test on CCRF-CEM leukemia.

As to `CC1(/C=N/NC(N)=S)NC(=O)NC1=O` (stereo not given), the growth is 104% in the test on HCT-15 colon; 93.3% in the test on HT29 colon; 90.6% in the test with SNB-75 CNS; 108% with SNB-19 CNS; 94.5% in the test on U251 CNS; 93% in the test with PC-3 prostate. For the same compound, the growth with SK-MEL-5 melanoma was 100%; with UACC-62 melanoma it was 95.6%; in the test with LOX IMVI melanoma it was 101%; in the test on SK-MEL-28 melanoma, 117%; in the test on SK-MEL-2 melanoma it was 105%; in the test on EKVX NSCLC, 99.1%. Besides, the growth is 95.5% in the test with SN12C renal; 96.5% with UO-31 renal; 96.5% in the test with TK-10 renal; 108% in the test with ACHN renal; 96.7% with CAKI-1 renal; 100% in the test with CCRF-CEM leukemia. Moreover, the growth in the test with MOLT-4 leukemia is 82%.

As to `CCOC(=O)C1=C(C)N=C2Sc3cccc(OC)c3N2[C@H]1c1ccccn1`, the growth in the test on HCT-15 colon is 104%; in the test on HT29 colon it was 97.3%; in the test on SNB-75 CNS, 93.7%; with SNB-19 CNS, 96.8%; in the test on U251 CNS, 96.4%; with PC-3 prostate, 88.3%. For the same compound, the growth is 101% with SK-MEL-5 melanoma; 87.1% in the test with UACC-62 melanoma; 96.7% with LOX IMVI melanoma; 119% in the test with SK-MEL-28 melanoma; 99.3% with SK-MEL-2 melanoma; 85.8% in the test with EKVX NSCLC. Further, the growth in the test on SN12C renal is 93.4%; in the test on UO-31 renal, 75.3%; with TK-10 renal, 117%; in the test with ACHN renal, 101%; with CAKI-1 renal, 89.2%; in the test on CCRF-CEM leukemia, 102%. In addition, the growth with MOLT-4 leukemia is 96.9%.
